Source: the supplement of paper PMC10105736
Unmarked numbers belong to inactive results.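 Rule for the calls: active = MAPPIT score above the 99th percentile of random reference set scores in the same batch; inactive = at or below it.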

Key:
Test in all cases: MAPPIT interaction score (arbitrary units); higher = stronger binary interaction signal, active = hit call of the paper
ATPsynF = conditions: MAPPIT configuration: N-N; pair source set: DPIM
Protocol: (§1)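 MAPPIT in HEK293T cells: Drosophila bait and prey ORFs (from the FlyBi ORF collection) were co-transfected in quadruplicate, with two wells stimulated by erythropoietin. Interaction-dependent JAK-STAT activation was read out with a STAT-responsive firefly luciferase reporter. Positive calls use the 99th percentile of random reference set (RRS) scores within each batch […]. Batches Dvs01 and Dvs02 used the N-N configuration and Dvs04 the N-C configuration. Pairs come from FlyBi screens, CuraGen, DPiM, Finley Y2H, Lit-BM-16, Lit-BS-16 and RRS.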

Act57B = conditions: MAPPIT configuration: N-N; pair source set: screen_1
Protocol: as §1

ATPsyndelta = conditions: MAPPIT configuration: N-N; pair source set: DPIM
Protocol: as §1

ATPsynG = conditions: MAPPIT configuration: N-N; pair source set: Lit-BS-16
Protocol: as §1

sle = conditions: MAPPIT configuration: N-N; pair source set: Lit-BS-16
Protocol: as §1

Arc1 = conditions: MAPPIT configuration: N-N
Protocol: as §1

CG34382 = conditions: MAPPIT configuration: N-N; pair source set: Curagen_high_conf
Protocol: as §1

CG8441 = conditions: MAPPIT configuration: N-N; pair source set: Lit-BS-16
Protocol: as §1

Pbgd = conditions: MAPPIT configuration: N-N; pair source set: DPIM
Protocol: as §1

Art8 = conditions: MAPPIT configuration: N-N; pair source set: Curagen_high_conf
Protocol: as §1

ATPsyngamma = conditions: MAPPIT configuration: N-N; pair source set: DPIM
Protocol: as §1

Adar = conditions: MAPPIT configuration: N-N; pair source set: RRS
Protocol: as §1

Arc2 = conditions: MAPPIT configuration: N-N; pair source set: screen_1
Protocol: as §1

ArfGAP3 = conditions: MAPPIT configuration: N-N; pair source set: Curagen_high_conf
Protocol: as §1
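Note: HEK293T cells with Epo stimulation, STAT-responsive firefly luciferase reporter, fold induction versus unstimulated cells divided by the larger fold induction of two negative controls lacking either bait or prey.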

B1: ATPsynCF6 (protein)
chain: MLSQSLLSGMRVLRTEARRNFGIVAPALNKASDPIQQLFLDKVREYKQKSAGGKLVDSNPDIERELKTELDRVAKQFGSDGKTDMLKFPEFQFPDVKVDPITQAPQ
- MAPPIT interaction score (ATPsynF): -0.221

B2: CG12206 (protein)
chain: MAAITSNVSRLEPMRGISIIIESPEVATATPPPATTTATAEAEAATKQVAPTAKSNSNTEMSLKSQAAGMLLAFGDTAATAKDNLETSYDTAAKSTAAPETNKIYPQLLLRIGGEIAGATASAEAAASAATAAAATATSPTIISCNGEIAASQAAATAADTAATLQHNNTVKIQIESQGQQRTLGKQISVVKLNEGVEEMQQHMCYLVDTSGQYSPCETLDSGTGSDLENHPQQQQQPQQVRSPQLELHLQTTRLMVNEEADHKHSPLETPSPVPKRAYSLTDDSEECDESSNSSLSCDSLHSGGLLPTTLLRDIRFRERASGPLVTKINGRPLQFETDGYYTFHVREHENFRSFGSNSSTEYEAQHFTDEQPGEDFVGFRDIRTAGKLAGNSTIKSAKGTVRGVKNRVRNGVATFLQLQQPNVKNYMEKDVGKVVLYTTSMGIIRDTYAKCANVKKILRTLLIKFEERDIFMSVEYQQEMRERMQDETIRVPQLFVEGQLIGDANIVERLNESGELRQLLRPYKSIATAYTCQTCGGYRMLPCPACNGSKKSMHRNHFTAEFVALKCMNCDEVGLIKCPNC
- MAPPIT interaction score (Act57B): 1.77

B3: ATPsynF (protein)
chain: MAFGDYPAEYNPKVHGPYDPARFYGKADVPFGQVKLGEIGAWLGRRNKTPNAVAGAVSRAWWRWQHKYVFPKRAGIAPFFQLTVASMTFFYLINYTKLKHHRNYKYH
- MAPPIT interaction score (ATPsyndelta): 0.173

B4: Arp6 (protein)
chain: MANAVVVLDNGAHTAKVGLANQDEPHVVPNCIMKAKSERRRAFVGNQIDECRDTSALYYILAFQRGYLLNWHTQKTVWDYIFSKDGIGCSLENRNIVITEPQMNFQSIQEATLEILFEEYKVDGVYKTTAADLAAFNYVADSEERTTMESLNCIIIDVGYSFTHVVPFVLGRRVLQGIRRIDMGGKALTNQLKELISYRHLNVMDESHVVNQIKEDVCFVAEDFKQAMQVHYSEEKRREVTVDYVLPDFTTVKRGYVRVPGKPREDEEQQQMVSLCNERFTVPELLFNPSDIGVQQVGIPEAVADCLKACPWEAHRELLLNILIVGGSAQFPGFLPRLKRDLRALVPDDLEVSLICPEDPVRYAWYGGKEVATSPNFEEFVYTQDDYEEYGFQGINQR
- MAPPIT interaction score (ATPsynG): 0.0569
- MAPPIT interaction score (sle): -0.421

B5: Arc1 (protein)
chain: MAQLTQMTNEQLRELIEAVRAAAVGAAGSAAAAGGADASRGKGNFSACTHSFGGTRDHDVVEEFIGNIETYKDVEGISDENALKGISLLFYGMASTWWQGVRKEATTWKEAIALIREHFSPTKPAYQIYMEFFQNKQDDHDPIDTFVIQKRALLAQLPSGRHDEETELDLLFGLLNIKYRKHISRHSVHTFKDLLEQGRIIEHNNQEDEEQLATAKNTRGSKRTTRCTYCSFRGHTFDNCRKRQKDRQEEQHEE
- MAPPIT interaction score (Arc1; pair source set: screen_1): 4.55 (active)
- MAPPIT interaction score (Arc1; pair source set: screen_2): 3.68 (active)
- MAPPIT interaction score (CG34382): 0.00338
- MAPPIT interaction score (CG8441): -0.34
- MAPPIT interaction score (Pbgd): 0.22

B6: Ntmt (protein)
chain: MTTTLEEQLSDKLQMMDETTDKVQGSSKQKDDSSIAASSDAKTASPSSSDSSTKVAAPESEFYNKAQKYWSEVPATVNGMLGGLGYISAIDIQGSNVFLREIRVPGNRLALDCGAGIGRVTRNLLIPRFSCVDLVEQDPAFADKAREYCTSEDGSRGKVGQIYNVGLQKFTPTQQYDLVWTQWVLGHLTDRDLVSFFRRIKQGLAPGAFLCLKENVSSSKKTVEDRNDSSVTRPLDSYEHFLKEAGFRIVRKVKQQNFPKGLFPVYMIACKPVSKE
- MAPPIT interaction score (Art8): 3.74 (active)

B7: CycA (protein)
chain: MASFQIHQDMSNKENPGIKIPAGVKNTKQPLAVIGGKAEKNALAPRANFAVLNGNNNVPRPAGKVQVFRDVRNLNVDENVEYGAKKSNVVPVVEQFKTFSVYEDNNDTQVAPSGKSLASLVDKENHDVKFGAGQKELVDYDLDSTPMSVTDVQSPMSVDRSILGVIQSSDISVGTETGVSPTGRVKELPPRNDRQRFLEVVQYQMDILEYFRESEKKHRPKPLYMRRQKDISHNMRSILIDWLVEVSEEYKLDTETLYLSVFYLDRFLSQMAVVRSKLQLVGTAAMYIAAKYEEIYPPEVGEFVFLTDDSYTKAQVLRMEQVILKILSFDLCTPTAYVFINTYAVLCDMPEKLKYMTLYISELSLMEGETYLQYLPSLMSSASVALARHILGMEMWTPRLEEITTYKLEDLKTVVLHLCHTHKTAKELNTQAMREKYNRDTYKKVAMMESVEMSKDDFDQLCEAYNCKQKEDEHQQPDINTKSNVNLFYKF
- MAPPIT interaction score (ATPsyngamma): 1.52

B8: GstZ2 (protein)
chain: MSTNLCPNASSSDIQPILYSYWRSSCSWRVRIAMNLKEIPYDIKPISLIKSGGEQHCNEYREVNPMEQVPALQIDGHTLIESVAIMHYLEETRPQRPLLPQDVHKRAKVREIVEIICSGIQPLQNLIVLIHVGEEKKKEWAQHWITRGFRAVEKALSTSAGKYCVGDEISMADCCLVPQVFNARRFHVDLRPYPIILRIDRELESNPAFRAAHPSNQPDCPPELPNK
- MAPPIT interaction score (Adar): 0.0763

B9: Arc2 (protein)
chain: MTQMSDEQFRIFIETIKSLGPIKEEPPSKGSFSNCTVRFSGQRDHDAVDEFINAVETYKEVEGISDKDALKGLPLLFKSIAVVWWKGVRRDAKTWSDALQLLRDHFSPTKPSYQIYMEIFETKQSYDEVIDSFICKQRALLAKLPEGRHDEETELDFIYGLMQPKYRESIPRHEVKTFRELLDRGRTVERTRH
- MAPPIT interaction score (Arc2): 6.05 (active)

B10: CG16894 (protein)
chain: MWYSTVRNPSIALIKQGYHILAEYNLVKEELKNIYAIPSYACGLHWFGVIFVHSGIYAGSVFRFSILLPENFPADISLPTVVFSTEVLHPHICPQNKTLDLAHFLNEWRKDEHHIWHVLRYIQAIFADPEGSICTGQSSSGDLVIMDEVRNMNALNMLAKSRPEYIKRVQEQAILSRNLIYDRPPTEDPHYIIVEPYCAERHLKFMDQLKSPCWKEATSMDCSQPSEYLGHIDSSRQLDEEEANQVEKLHRGRIPEHQREESEVSL
- MAPPIT interaction score (ArfGAP3): 0.483
